FLuc modulator: counter-screen for miR-21 project: firefly luciferase inhibitors or activators | Potency, µM (series often up to 57.5 µM), without a hit: at the highest dose activity change, negative = inhibition, most hits filed as inhibitors | 360,000 compounds, 6.9% hits | purified FLuc, Km substrates, luminescence inhibition | P08659;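 further: plate controls were vehicle for no effect and reference inhibitor for full effect; nearly all actives have a fitted effect of over 55% in size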
Target sequence (P08659 whole entry, looked up): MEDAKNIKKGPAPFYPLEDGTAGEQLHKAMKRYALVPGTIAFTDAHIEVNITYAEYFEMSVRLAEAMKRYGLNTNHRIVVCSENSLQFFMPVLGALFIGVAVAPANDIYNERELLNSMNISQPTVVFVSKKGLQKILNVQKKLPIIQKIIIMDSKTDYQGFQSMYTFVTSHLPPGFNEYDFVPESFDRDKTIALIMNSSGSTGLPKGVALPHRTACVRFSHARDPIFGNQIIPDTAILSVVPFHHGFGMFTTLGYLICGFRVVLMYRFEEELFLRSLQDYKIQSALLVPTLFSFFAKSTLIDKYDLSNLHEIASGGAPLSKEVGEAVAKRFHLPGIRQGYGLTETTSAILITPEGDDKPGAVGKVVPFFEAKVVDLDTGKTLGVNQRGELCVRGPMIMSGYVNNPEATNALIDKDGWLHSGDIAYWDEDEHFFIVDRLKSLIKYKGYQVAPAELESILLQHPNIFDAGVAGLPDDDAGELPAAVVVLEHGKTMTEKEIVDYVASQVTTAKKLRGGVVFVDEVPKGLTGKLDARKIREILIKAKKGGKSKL
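Purified P. pyralis luciferase (10nM final) with 10uM D-luciferin and 10uM ATP (Km levels) in 50mM Tris acetate pH 7.5, 10mM Mg acetate, 0.01% Tween-20, 0.05% BSA; qHTS 6-point titration, ~60 µM downward; luminescence read.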
p53 reactivator: mutant p53 re-activation in reporter cells; H1299 p53-A138V BP100-luciferase reporter, luminescence, 24 h; Potency, µM (doses to about 92.2 µM), for inactives: at the top dose activity change, positive = activation, hits mostly activators; 320,000 compounds, 0.063% hits; AID 504706; further: % of control where 0% means no effect; nearly all actives have a fitted effect of over 45% in size
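p53-null H1299 cells stably carrying temperature-sensitive p53-A138V and a BP100-luciferase reporter were pinned with compounds (4-point, 1:5 series) and held 24 hrs at 37 deg C. Luminescence was read 10 min after detection reagent.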
Rab9 prom act: activators of Rab9 promoter; Huh7 Rab9 promoter-luciferase reporter, luminescence, 24 h; Potency, µM (highest dose often 9.22 µM), inactives show top-dose activation, negative = inhibition, hits mostly activators; 320,000 compounds, 2.8% hits; further: % of control where 0% means no effect; nearly all actives have a fitted effect of over 60% in size
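Luminescence read-out: Huh7 cells stably expressing Rab9-luciferase, treated 24 h with compound at 37 °C, then lysed with luciferase reagent for 10 min at ambient before reading.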
NPC1 prom act: NPC1 promoter activation | Potency, µM (series often up to 9.22 µM), inactives show top-dose activation, usual class: activators | Huh7 NPC1 promoter luciferase reporter, 24 h | AID 485313 | 320,000 compounds, 2.4% hits; further: % of control where 0% means no effect; nearly all actives have a fitted effect of over 60% in size
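Huh7 cells stably carrying NPC1 promoter–luciferase, plated in Opti-MEM with 10% FBS for 2 h, were exposed to compound in DMSO for 24 h at 37 °C; luciferase reagent was added for 10 min and luminescence read.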
ELG1 genotox: inducers of genotoxicity in HEK293T ELG1-luciferase cells | HEK293T ELG1-luciferase reporter, luminescence, 16 h | Potency, µM (top dose mostly 46 µM), for inactives: at the top dose activity change, positive = activation, usual class: activators | 330,000 compounds, 1.3% hits; further: % of control where 0% means no effect; nearly all actives have a fitted effect of over 60% in size
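Genotoxic stress is detected as increased luminescence from luciferase-tagged ELG1 in HEK293T cells, measured with ONE-Glo after a 16 hr treatment at 37 °C.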
SMN2 splice up: increases expression of the SMN2 splice variant | AID 1458 | HEK293 SMN2-luciferase splicing reporter, luminescence, 30-36 h | Potency, µM (top dose mostly 46.1 µM), for inactives: at the highest dose activity change, positive = activation, hits mostly activators | 210,000 compounds, 2.8% hits; further: % of control where 0% means no effect; nearly all actives have a fitted effect of over 55% in size
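qHTS luciferase splicing reporter: luminescence rises when SMN2 exon 7 is included in transfected HEK293 cells. Compound exposure lasted 30-36 h at 37C, with 4.5 mM final sodium butyrate as control, followed by a ONE-Glo read.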
Active calls of the source: *; ? = inconclusive; . = no result shown; [ ] = dose if it differs, or a comment. Compounds with a hit are over-represented: about 7.4% of the library has one in this group of screens. The call rests on the fitted dose curve; in most records, active means well fitted curve in the direction sought with a large enough effect; inconclusive means small, poorly fitted or top-dose-only effect, or another doubt; inactive means no such curve, though single readings can be large; an effect the other way counts as inactive or inconclusive. Potency means the concentration at half of the fitted maximal effect.

SMILES	FLuc modulator	p53 reactivator	Rab9 prom act	NPC1 prom act	ELG1 genotox	SMN2 splice up
O=S(=O)(Nc1cccc(-c2cn3ccsc3n2)c1)c1ccc(F)cc1	?	-3%	6%	-2%	?	-24%
O=C(CSc1nnc2ccc3ccccc3n12)Nc1ccccc1Cl	17µM*	.	.	.	.	.
CCc1cnc2c(c1SCC(=O)NCc1ccc(C)cc1)c(=O)n(C)c(=O)n2C	-9%	.	.	.	.	.
CNC1=C(Br)C(=O)c2ccncc2C1=O	.	.	.	.	.	-83%
CCc1ccc(NS(=O)(=O)c2ccc(NC(=O)N3CCCC3)cc2)cc1	2%	.	.	.	.	.
Nc1ccc(-c2nc3ccc(-c4nc5ccc(N)cc5[nH]4)cc3[nH]2)cc1	.	.	10%[46.1 µM]	-5%[46.1 µM]	.	?
Cc1ccc(-c2csc(N3CCN(S(=O)(=O)c4ccc5c(c4)NC(=O)CO5)CC3)n2)cc1	0%	9%	3%	-3%	-4%	.
O=C(Nc1ccc(/C=C/c2nc3ccccc3o2)cc1)c1c(F)cccc1F	2.1µM*	.	2µM*	3.2µM*	1.5µM*	8.9µM*
O=C(Nc1ccccc1)c1ccc(-c2ccc(Br)cc2)o1	6µM*	?	0%	19%	?	?
COc1ccc(C(=O)Nc2ccc(NC(=O)c3ccco3)cc2)cc1	-9%	-13%	11%	0%	?	.
CCOC(=O)c1ccc(NC(=O)N2CCN(C3CCCCC3)CC2)cc1	1%	-1%	-4%	-2%	0%	27%
CCOc1ccc(CNC(=O)c2ccc(NC(=O)C3=CSCCO3)cc2)cc1	-6%	28%	6%	1%	4%[9.26 µM]	.
CS(=O)(=O)N1CCc2cc(C(=O)Nc3cccc(F)c3)ccc21	?	.	.	.	.	11µM*
Cc1cc(Nc2ccccc2)nn1C(=O)c1ccc([N+](=O)[O-])cc1	0%	6%	-3%	-2%	3%	7%
O=C(Cc1ccc(Cl)c(Cl)c1)OCC(=O)c1ccc[nH]1	-13%	2%	3%	-6%	-1%	-13%
N/C(=N\OC(=O)COc1ccc(Cl)cc1Cl)c1cccnc1	6µM*	?	4%	25%	?	?
Cc1ccc(-c2nc3ccc(Cl)cn3c2Nc2ccc3c(c2)OCCO3)o1	-3%	.	.	.	.	6%
Cc1[nH][nH]c(=O)c1N=Nc1ccc(Cl)cc1	-12%	4%	-8%	-5%	-7%	-14%
C=C(C)Cn1c(SCC(=O)c2ccc(OC)cc2)nc2sc3c(c2c1=O)CCCC3	-7%	.	.	.	.	1%
Cc1cc2oc(C(=O)Nc3cccc(-c4nc5ccccc5o4)c3)c(C)c2cc1Cl	-2%	.	.	.	.	.
Cc1ccc(-c2nc3cc(N)ccc3o2)cc1	0.6µM*	1%	0.45µM*	0.45µM*	0.33µM*	0.71µM*
O=C(CSc1nnc(-c2cccnc2)o1)Nc1ccccn1	0%	29%	4µM*	3.2µM*	7.3µM*	13µM*
O=[N+]([O-])c1ccccc1NCCNS(=O)(=O)c1ccc(Cl)cc1	0%	5%	-2%	1%	0%	-6%[1.84 µM]
COc1cc(/C=N/NC(=O)c2cc(C3CC3)[nH]n2)cc(OC)c1OC	?	-10%	-5%	2%	-1%	.
CCOC(=O)c1cccc(NC(=O)c2ccc3c(c2)OCO3)c1	8.5µM*	-6%	0.22µM*	0.4µM*	?	.
SMILES	FLuc modulator	p53 reactivator	Rab9 prom act	NPC1 prom act	ELG1 genotox	SMN2 splice up
COc1ccc(N2CCN(C(CNS(=O)(=O)c3ccc(OC)c(C)c3)c3ccco3)CC2)cc1 (centres undefined)	-7%	.	.	.	.	.
Cc1c(Cl)sn(-c2ccc(Cl)cc2)c1=O	8.5µM*	-7%	-39%	-24%	1%	-99%
Cc1ccc(NC(=O)Nc2ccc3c(c2)OCO3)c(Br)c1	?	5%	?	?	18µM*	.
COc1ccc(S(=O)(=O)Nc2ccccc2OC)cc1NC(=O)c1cc2ccccc2oc1=O	12µM*	22µM*	4µM*	4µM*	?	.
Cc1ccc(-n2ncc3c(SCC(N)=O)ncnc32)cc1C	5.4µM*	11%	3.2µM*	4µM*	?	.
Cc1c(-c2cc(C(=O)O)c3ccccc3n2)cnn1C	-19%	5%	-1%	-4%	-4%	13%
CCOc1ccc(Nc2oc(-c3ccc(Cl)cc3)nc2C#N)cc1	?	2%	2%	25%	?	?
CC(C)c1ccc(NC(=O)c2sccc2-n2cccc2)cc1	?	17%	2.8µM*	4µM*	5%	.
COc1cccc(NC(=S)Nc2cc(C)cc(C)n2)c1	2.1µM*	17%	5%	4%	14%	.
CSc1ccc(-c2nc3cnccn3c2Nc2ccc3c(c2)OCO3)cc1	19µM*	5%	-4%	0%	-1%	-2%
CC(/C=N/NC(=O)Cc1cccn1C)=C\c1ccccc1	11µM*	17%	28%	17%	15%	13%
Cc1cccc(-n2c(C)cc(/C=N/O)c2C)c1	-13%	7%	-2%	7%	1%	-8%
Cc1ccc2nc(-c3cccc(S(=O)(=O)N4CCCC4)c3)cn2c1	6.7µM*	-5%	0%	-1%	7%	.
Cn1ccnc1SCC(=O)Nc1ccc(Oc2ccccc2)cc1	13µM*	?	11%	?	?	-7%
CSCC(=O)N1CCc2ccc(NC(=O)c3ccccc3Cl)cc2C1	17µM*	.	?	?	?	.
Cc1ccc2oc(-c3ccco3)nc2c1	4.8µM*	21%	?	?	?	18%
CC(C)NC(=O)c1cc(-c2ccco2)on1	?	20%	?	?	?	7%
O=C(c1ccco1)N1CCC[C@@]2(CCN(c3ccccn3)C2)C1	.	.	.	.	.	-11%
CCCCc1nc2cc(C(=O)N3CCN(c4nc(C)cnc4C)CC3)ccc2o1	15µM*	?	?	?	4%	.
CSCc1ccc(C(=O)NCc2ccc(C)cc2)cc1	?	7%	-2%	-2%	0%	-19%
O=C(/C=C/Nc1ccc(F)cc1)c1ccco1	0.95µM*	45µM*	2.8µM*	4µM*	2.1µM*	16µM*
COCCn1c(-c2ccc(OC)cc2)nc2ccccc21	19µM*	6%	1%	1%	-2%	4%
Cc1ccccc1CNC(=O)c1ccccc1NC(=O)c1nsc2ccccc12	-19%	.	.	.	.	.
CNS(=O)(=O)c1cc(-c2nnc(Nc3ccc(NC(C)=O)cc3)c3ccccc23)ccc1C	?	0%	4%	0%	-5%	.
O=C(CSc1nc2c([nH]c3ccccc32)c(=O)n1-c1ccc(Cl)cc1)N1CCCC1	-2%	.	.	.	.	.
O=C(/C=C/c1ccccc1)N1CCN(Cc2cc(=O)n3nc(-c4ccccc4Cl)sc3n2)CC1	-13%	.	.	.	.	.

Assay outcomes from PubChem.
